Compounds with a hit are over-represented: about 2.8% of the library has one in this group of screens.
BRCA1 expr up – increases BRCA1 expression. MCF7-BRCA1-FFLuc reporter, luminescence, 48 h; response scale: scaled: vehicle 0%, 10 µM genistein 100%. actives 1.1% (n = 380,000). Potency, µM (top dose mostly 46.1 µM), for the others: at the highest dose activation, hits mostly activators. AID 624202; note: nearly all actives have a fitted effect of over 80% in size
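MCF7-BRCA1-FFLuc cells, 2000/well in phenol-red-free MEM, attached 2 h then treated 48 h at 37 C. Luciferase luminescence read 15 min after reagent; normalized to genistein maximum activation (10microM) and DMSO, concentration-response fitted.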
GLP-1R agonist – activates the human GLP-1 receptor | P43220 | HEK293 GLP-1R CRE-luciferase, luminescence, 4-6 h; cells express a hypersensitive GLP-1R form | Potency, µM (series often up to 45.6 µM), inactives show at the highest dose activation, usual class: activators | actives 0.007% (n = 380,000); note: % of control where 0% means no effect
Target sequence (P43220 whole entry, looked up): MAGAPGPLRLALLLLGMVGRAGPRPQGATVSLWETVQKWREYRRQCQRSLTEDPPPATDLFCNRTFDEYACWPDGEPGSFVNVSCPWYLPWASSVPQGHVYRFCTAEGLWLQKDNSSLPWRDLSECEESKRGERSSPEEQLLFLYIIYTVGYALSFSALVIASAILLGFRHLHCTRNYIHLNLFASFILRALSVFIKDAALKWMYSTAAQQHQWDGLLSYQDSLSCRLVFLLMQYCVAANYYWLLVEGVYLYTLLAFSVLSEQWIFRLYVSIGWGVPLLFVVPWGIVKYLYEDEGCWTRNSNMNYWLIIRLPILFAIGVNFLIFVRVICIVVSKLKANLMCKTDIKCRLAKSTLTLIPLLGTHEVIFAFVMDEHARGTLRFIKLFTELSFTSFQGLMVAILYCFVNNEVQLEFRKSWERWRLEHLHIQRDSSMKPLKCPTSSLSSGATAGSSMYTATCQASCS
Mito fusion act – inhibitors of mitochondrial division or activators of mitochondrial fusion. S. cerevisiae fusion-defective mutant growth rescue, CellTiterGlo 48 h. AID 485298. actives 0.23% (n = 320,000). Potency, µM (titrated, usually from 46.1 µM), for inactives: top-dose growth rescue (activation), most hits filed as activators; note: % of control where 0% means no effect; nearly all actives have a fitted effect of over 45% in size
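Yeast fusion mutant, YPEG (non-fermentable carbon), compound, 48 h at 37C non-permissive; CellTiterGlo added, 10 min RT, luminescence read. Rescued growth = division inhibition.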
HEK293 tox – cytotoxic in the GLP-1 receptor inverse agonist counter-screen | HEK293 cAMP-luciferase reporter cells, luminescence, 24 h | Potency, µM (titrated, usually from 38.3 µM), for inactives: top-dose activity change, negative = inhibition, hits mostly inhibitors | actives 0.13% (n = 410,000) | AID 624418;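 note: loss of luciferase light is scored as toxicity; % is set by controls: 0 for no effect and ±100 for the full control effect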
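Quantitative HTS format, 1536 wells, 200 cells/uL seeded. Compounds: 23 nL, 24 h, 37 °C. Detection: luciferase reagent, luminescence at 12 min RT; decreased signal taken as cytotoxic.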
GLP-1R inv ag – inverse agonists of human GLP-1 receptor | P43220 | actives 1.6% (n = 410,000) | Potency, µM (highest dose often 38.3 µM), inactives show top-dose activity change, negative = inhibition, actives largely listed as inhibitors | AID 624417 | HEK293 GLP-1R CRE-luciferase, luminescence, 24 h; GLP-1R form is constitutively active; note: % is set by controls: 0 for no effect and ±100 for the full control effect; nearly all actives have a fitted effect of over 55% in size
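HEK293 cells stably co-expressing constitutively active GLP-1R and a cAMP-responsive luciferase reporter were seeded in DMEM with 10% Nu serum, given compounds after 12 h, and incubated 24 h at 37 deg C. Luminescence was then read.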
* = called active by the depositor; i = inactive; ? = inconclusive; · = not tested or not shown; ! = a repeat was not active; [ ] = another dose, or the depositor's remark. Calls come from the whole dose curve; as a rule, active = well fitted curve in the direction sought with a large enough effect; inconclusive = small, poorly fitted or top-dose-only effect, or another doubt; inactive = no such curve, though single readings can be large; an effect the other way counts as inactive or inconclusive. Potency is the fitted concentration of half-maximal effect.

SMILES	BRCA1 expr up	GLP-1R agonist	Mito fusion act	HEK293 tox	GLP-1R inv ag
CN1C(CC(O)c2ccccc2)CCCC1CC(O)c1ccccc1 (stereo unspecified)	-4%	?	4%	-3%	-9%
CCCCn1c(=O)c(C(=O)NCCc2ccccc2)c(O)c2ccccc21	-20%	-3%	2%	3%	11%
N=C(N)c1c(O)n(C2CCCCC2)c(=O)n(C2CCCCC2)c1=O	-72%	-38%	?	11µM*	4.5µM*
Cc1ccc([C@H]2C[C@@H](O)[C@H](n3cc(COC(=O)c4ccccc4)nn3)CN2C(=O)C2CCCCC2)cc1	-3%	5%	·	-19%	?
CCCCCSc1cc(O)c(C(CNC)C(C)C)cc1OC (stereo unspecified)	-36%	9%	-16%	-16%	10µM*
COc1ccc([N+](=O)[O-])c(S(=O)(=O)c2ccc(Cl)cc2)n1	-101%	-9%	-1%	10µM*	?
COC(=O)C1=C(c2ccc(OCc3ccccc3)cc2)C[C@@H]2CC[C@H]1N2C(=O)NCCCc1ccccc1	0%	-4%	14%	17%	-4%
CC(=NCCCn1ccnc1)c1c(O)n(C)c(=O)n(C)c1=O	1%	-14%	-5%	-1%	0%
Cc1nn(Cc2ccccc2)c(Cl)c1C(=O)OC(C)C(=O)Nc1ccc(F)cc1Cl (stereo unspecified)	-13%	-11%	-6%	4%	-4%
C=C(COC(=O)CCC(=O)O)CC1CC(O)[C@]2(C)OC3CC4OC5C[C@]6(C)O[C@]7(C)CCC8OC9C[C@]%10(C)OC%11C(C)=CC(=O)OC%11CC%10OC9C[C@@H](C)C8OC7CC6O[C@]5(C)C/C=C\C4OC3CC2O1 (stereo partly specified)	-6%	0%	16µM*	3%	-1%
Cc1ccccc1C(=O)Nc1ccc(C(=O)OCc2cc(=O)n3nc(C4CC4)sc3n2)cc1	·	·	·	-12%	?
O=C1NC(=O)C(C(CC(=O)c2ccccc2)c2ccccc2)C(=O)N1 (stereo unspecified)	-28%	1%	-3%	-1%	2%
Clc1ccc(C(Cn2ccnc2)OCc2csc3c(Cl)cccc23)c(Cl)c1 (stereo unspecified)	-39%	8%	3.5µM*	-7%	?
CN1CCN(c2ccc(NC(=O)C(C)(C)C)cc2)CC1	57%	-8%	2%	-4%	-13%
CCC[C@@H](CN[C@@H](CNC)[C@H](C)CC)NCC1CCC(C(C)(C)C)CC1 (stereo partly specified)	-52%	-14%	-15%	?	10µM*
CCOC(=O)[C@]12Cc3cc(Cl)ccc3[C@H]1N(CC(=O)OC)C(=O)c1ccccc12	-73%	-13%	·	?	7.9µM*
Nc1ccc2ccc3cccc[n+]3c2c1	-1%	6%	-4%	i	21%
O=S(=O)(c1ccc(Cl)cc1)c1ccc(Cl)cc1	0%	-2%	12%	-4%	-25%
O=Cc1cn(Cc2ccc([N+](=O)[O-])cc2)c2ccccc12	-65%	-1%	19%	-17%	2.2µM*
CCN(CC)c1ccc(/C=C/C(=O)c2ccc(Br)cc2)cc1	-8%	-18%	6%	293%	?
c1cc2c(cc1[C@H]1OCC3C1CO[C@@H]3c1ccc3c(c1)OCO3)OCO2 (stereo partly specified)	32%	-1%	·	-8%	?
CCOC(=O)c1ccc(-[n+]2c(-c3ccccc3)cc(-c3ccccc3)cc2-c2ccccc2)cc1	-65%	-1%	2%	?	?
CN(c1ccccc1)S(=O)(=O)c1ccc(C(=O)NCc2ccccc2CN2CCCC2)cc1	-44%	22%	-3%	?	?
CCCn1c(C)c(C(=O)c2ccc3ccccc3c2)c2ccccc21	·	·	13µM*	·	·
CCn1ccnc1CN1CCCC(C(=O)c2cc(Cl)ccc2OC)C1 (stereo unspecified)	0%	6%	1%	?	10µM*
SMILES	BRCA1 expr up	GLP-1R agonist	Mito fusion act	HEK293 tox	GLP-1R inv ag
COC(=O)C1=C(c2ccc(F)cc2OCc2ccccc2)C[C@@H]2CC[C@H]1N2C(=O)NCc1ccccc1OC	0%	-2%	?	1%	?
N#CC(C#N)=C1C=CC=CN1/C(=C\c1ccco1)C(=O)c1ccc(Cl)cc1	-101%	-30%	-18%	67%	5.6µM*
CCC(=O)c1cn(Cc2ccccc2C#N)c2ccccc12	-18%	6%	3%	-15%	10µM*
C=C[C@H]1CN2CC[C@H]1C[C@H]2[C@H](O)c1ccnc2ccccc12	-21%	1%	4%	-8%	-25%
CC(Cc1ccccc1Sc1ccccc1O)N(C)C (stereo unspecified)	-8%	-15%	1%	6%	7.9µM*
CCC1C(c2ccccc2)NC(c2ccccc2)CC1(O)c1ccc(F)cc1 (stereo unspecified)	-22%	-6%	-15%	?	11µM*
O=c1[nH]c(=S)[nH]c(O)c1N=Nc1ccc2c(c1)OCCO2	11%	2%	-1%	?	?
Cc1nc2ccc(NC(=O)c3ccc(Cl)s3)cc2s1	3.5µM*	-7%	-1%	-6%	8%
Nc1ccccc1C(=O)OCC(=O)N1CCc2ccccc21	?	2%	2%	3%	3%
Cc1nc(-c2ccc(Cl)cc2)sc1C1(C)CC(c2ccccc2)=NO1 (stereo unspecified)	11µM*	0%	·	11%	-13%
CCCc1cc(-c2nc(N)ncc2-c2ccc3c(c2)OCCCO3)c(O)cc1OC	-98%	-30%	?	?	10µM*
CCN(CC)CC(O)c1ccc(C2CCCC2)cc1 (stereo unspecified)	-10%	-1%	0%	10%	7.1µM*
CCc1ccc(/C=C2\SC(=S)N(CCCC(=O)N(CCO)c3ccccc3)C2=O)cc1	-87%	-5%	·	?	10µM*
CN1CCN(Cc2nc3ccccc3n2C)CC1	-5%	-7%	-1%	-15%	-12%
CCCCCCCCCCCCCC(=O)O[C@@H]1[C@@H](C)[C@@]2(O)[C@@H](C=C(CO)C[C@@]3(O)C(=O)C(C)=C[C@@H]23)C2C(C)(C)[C@@]21OC(C)=O (stereo partly specified)	·	·	16µM*	·	·
C#CC(C)(O)CC (stereo unspecified)	·	5%	·	·	·
CC(C)(C)C(=O)c1cn(CC(=O)NCc2ccco2)c2ccccc12	5.6µM*	-2%	-2%	-21%	?
COc1ccc(N=Cc2c(O)n(Cc3ccccc3)c(=S)[nH]c2=O)c(OC)c1	2%	0%	-2%	1%	-13%
Cc1ccc(C(=O)Nc2cccc3[nH]c(C(F)(F)F)nc23)cc1	-75%	-1%	-1%	?	8.9µM*
O=c1[nH]c(=S)n(-c2ccccc2)c(O)c1C=NCCN1CCNCC1	0%	10%	-1%	0%	-9%
